Shown are actives, neighbours in structure and some others; about 1.5% of the full set was active somewhere.
WRN helicase inh = blocks human WRN helicase; WRN helicase unwinding, fluorescent forked duplex, kinetic; 360,000 tested, 0.46% active; Potency, µM (top dose mostly 114 µM), without a hit: top-dose activity change, negative = inhibition, usual class: inhibitors; Q14191; also: potency is read from the fitted curve at half-maximal effect; % is scaled to controls: 0 for no effect and ±100 for the full control effect; nearly all actives have a fitted effect of over 55% in size
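Kinetic red-fluorescence monitoring (525/598 nm) tracks WRN helicase activity after 100 nM fluorophore-quencher forked duplex and 2 mM ATP are added to 20 nM enzyme pretreated 15 min at room temperature with compound.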
BLM inh = Bloom syndrome helicase (human) inhibition; P54132; Potency, µM (top dose mostly 56.1 µM), for inactives: at the highest dose activity change, negative = inhibition, hits mostly inhibitors; 350,000 tested, 0.2% active; AID 2528; recombinant BLM DNA unwinding, fluorescence dequenching;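 also: potency is read from the fitted curve at half-maximal effect; plate controls were vehicle for no effect and no enzyme for full effect; nearly all actives have a fitted effect of over 35% in size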
PI5P4K alpha inh = PI5P4K alpha (human) kinase inhibition. P48426. PI5P4Kalpha enzyme, ADP-Glo luminescence, 60 min; stronger effect = lower value. max response, %. 330,000 tested, 1.2% active. AID 652105; active = max response of -50% or lower; inconclusive = between -30% and -50%; inactive = -30% or higher; also: value at the top dose of about 77 µM; % is scaled to controls: 0 for no effect and ±100 for the full control effect
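Luminescence from ADP-Glo served as readout of PI5P4Kalpha activity in a qHTS format. Reaction: enzyme, substrate, compound, ATP at 5 microM final, 60 min at RT.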
RECQ1 inh = RECQ1 (human) helicase inhibition; P46063; RECQ1 DNA unwinding, red fluorescence kinetic read; Potency, µM (top dose mostly 57.3 µM), for inactives: at the top dose activity, negative = inhibition, actives largely listed as inhibitors; 240,000 tested, 0.54% active; AID 2549;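 also: potency is read from the fitted curve at half-maximal effect; plate controls were vehicle for no effect and no enzyme for full effect; nearly all actives have a fitted effect of over 30% in size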
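50 nM RECQ1T1 preincubated 15 min with compound in Tris pH 8.0 buffer with MgCl2, DTT, Tween-20 and 2.5 ug/ml poly(dI-dC); started with 200 nM TAMRA/BHQ-2 forked duplex and 2 mM ATP. Unwinding read as fluorescence (525/598 nm), two reads 2 h apart.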
APE1 inh = APE1 (human) endonuclease inhibition | 350,000 tested, 0.35% active | P27695 | recombinant APE1, TAMRA/BHQ-2 abasic DNA cleavage fluorescence | Potency, µM (doses to about 65.8 µM), for the others: top-dose activity change, negative = inhibition, usual class: inhibitors;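 also: potency is read from the fitted curve at half-maximal effect; plate controls were vehicle for no effect and reference inhibitor for full effect; nearly all actives have a fitted effect of over 55% in size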
Target sequence (P27695 whole entry, looked up): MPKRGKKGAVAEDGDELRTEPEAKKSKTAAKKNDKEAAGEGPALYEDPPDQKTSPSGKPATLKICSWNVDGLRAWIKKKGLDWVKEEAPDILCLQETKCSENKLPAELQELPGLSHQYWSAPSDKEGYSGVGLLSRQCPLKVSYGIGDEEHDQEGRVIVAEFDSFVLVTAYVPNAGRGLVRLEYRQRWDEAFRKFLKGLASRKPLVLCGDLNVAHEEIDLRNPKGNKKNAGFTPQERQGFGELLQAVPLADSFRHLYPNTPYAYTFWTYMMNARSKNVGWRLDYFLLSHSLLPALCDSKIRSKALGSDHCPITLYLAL
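Activity was derived from the fluorescence gain between first and third kinetic reads (60 s intervals, ex 525/em 598 nm) after 50 nM THF-abasic TAMRA/BHQ-2 duplex was added to 0.75 nM APE1 preincubated 15 min with compound.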
FEN1 inh-1 = human FEN1 inhibition | 390,000 tested, 0.35% active | AID 588795 | Potency, µM (series often up to 114 µM), without a hit: at the top dose activity change, negative = inhibition, hits mostly inhibitors | Recombinant FEN1 flap cleavage, fluorescence, 15 min | P39748; also: potency is read from the fitted curve at half-maximal effect; % is scaled to controls: 0 for no effect and ±100 for the full control effect; nearly all actives have a fitted effect of over 65% in size
Target sequence (P39748 whole entry, looked up): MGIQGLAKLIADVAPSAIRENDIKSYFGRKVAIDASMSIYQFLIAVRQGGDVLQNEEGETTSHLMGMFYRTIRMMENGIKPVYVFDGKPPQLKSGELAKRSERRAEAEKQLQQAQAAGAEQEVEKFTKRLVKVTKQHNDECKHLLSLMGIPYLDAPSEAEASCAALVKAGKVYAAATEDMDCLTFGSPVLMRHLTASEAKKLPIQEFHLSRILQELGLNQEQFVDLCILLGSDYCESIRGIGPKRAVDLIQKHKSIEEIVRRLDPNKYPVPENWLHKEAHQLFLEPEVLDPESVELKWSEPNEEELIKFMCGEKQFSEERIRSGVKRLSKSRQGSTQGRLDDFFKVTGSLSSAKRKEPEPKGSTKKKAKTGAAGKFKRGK
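Nuclease activity of 10 nM FEN1 was measured after 15 min of room-temperature exposure to titrated compounds, by adding 50 nM flap substrate and reading plates at 0 and 15 min.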
FEN1 inh-2 = confirmation of human FEN1 inhibitors | shares compounds with FEN1 inh-1 | FEN1 flap cleavage, TAMRA/BHQ2 fluorogenic DNA substrate | Potency, µM, usual class: inhibitors | 880 tested, 79% active | AID 720498; also: potency is read from the fitted curve at half-maximal effect; nearly all actives have a fitted effect of over 60% in size
An asterisk follows results filed as active; i = inactive; ? = inconclusive; nt = not tested or not shown; ! = not confirmed by another sample; [ ] = remark or other dose. Unless noted, calls follow the shape of the dose curve; as a rule, active = well fitted curve in the direction sought with a large enough effect; inconclusive = small, poorly fitted or top-dose-only effect, or another doubt; inactive = no such curve, though single readings can be large; an effect the other way counts as inactive or inconclusive.

SMILES	WRN helicase inh	BLM inh	PI5P4K alpha inh	RECQ1 inh	APE1 inh	FEN1 inh-1	FEN1 inh-2
COCCn1c(C)cc(C(=O)COC(=O)c2ccc([N+](=O)[O-])o2)c1C	1%	-9%	-2	-13%	9%	?	15*
Oc1ccc(CCNc2c3ccccc3nc3ccccc23)cc1O	50µM*	-4%	-11	nt	?	18µM*	3*
CC(=O)Nc1ccc(S(=O)(=O)Nc2ccc3c(c2)CCC3)cc1	-3%	-4%	6	nt	-7%	-12%	nt
COCCN1C(=O)c2[nH]nc(-c3ccccc3O)c2C1c1ccc(OCc2ccccc2)c(OC)c1 (configuration not stated)	nt	-16%	nt	nt	nt	-22%	nt
O[C@@H]1CN(C2CCN(Cc3ccccc3)CC2)CC[C@H]1N1CCCCCC1	-8%[57.1 µM]	nt	4	nt	nt	22%	nt
COc1ccc(OCc2ccc(-c3nc(C#N)c(NC(C)c4ccccc4)o3)o2)cc1 (configuration not stated)	nt	-10%	nt	nt	nt	8%	nt
CC/C(=C/c1sc2ccc(C)cc2[n+]1CCO)SC	-23%	-6%	-2	-11%	16%	-15%	nt
Cc1ccc(N(CC(=O)Nc2cccc(Cl)c2)S(=O)(=O)c2cccs2)cc1	nt	-7%	nt	nt	nt	-1%	nt
CCc1nnc(N/N=C/c2c(Cl)cccc2Cl)n1N	-8%[11.6 µM]	-1%	nt	-8%	-5%	7%	?
CN(C)CCCNc1cc(-c2ccccc2)nc2cc(-c3cccc(F)c3)nn12	-1%[11.6 µM]	56%	0	nt	-11%	?	48*
CCCCCCCCCOC(=O)CNc1nc(C#N)nc(NCC(=O)OCCCCCCCCC)n1	nt	nt	nt	nt	nt	-9%	nt
CCOC(=O)CN1C(=O)N[C@@H](c2ccc(Br)cc2)C(C(=O)OC)=C1C	-4%	-2%[12.4 µM]	-3	-15%[11.5 µM]	?	-18%	nt
Cc1ccc2ccccc2[n+]1CCCCI	nt	nt	nt	nt	nt	-8%	nt
COc1cccc2c1C(=N)c1c(O)c3c(c(O)c1C2=O)CC(O)(C(C)=O)CC3OC1CC(N)C(O)C(C)O1 (configuration not stated)	?	nt	3	nt	nt	11µM*	24*
CN(C)C=Nc1ccc2nc3c(cc2c1)[nH]c1ccccc13	?	-7%	-6	nt	-18%	?	30*
O=S(=O)(c1ccc(Cl)cc1)N1CCN(c2nc(-c3ccc(F)cc3)nc3cc(Cl)ccc23)CC1	nt	nt	nt	nt	nt	10%	nt
CN(c1ccccc1)c1ccc(/C=C(/CCC(=O)O)c2nc3ccccc3s2)cc1[N+](=O)[O-]	?	nt	?	nt	nt	50µM*	67*
CNc1ccc(C(=O)Oc2cc(O/N=[N+](\[O-])N(C)C)c([N+](=O)[O-])cc2[N+](=O)[O-])cc1	nt	-9%	nt	7%	?	4%	nt
Cc1cccc(N/N=C/c2ccc(O)c(O)c2O)c1	-9%[11.6 µM]	-2%	-23	-8%	?	25µM*	?
Cc1cc(Oc2ccc(Cl)cc2Cl)nc(C#N)n1	nt	nt	nt	nt	nt	9%	nt
CN(C)c1ccc(/C=C2/C[N+](C)(C)C/C(=C/c3ccc(N(C)C)cc3)C2=O)cc1	20µM*	nt	-16	nt	nt	?	?
Cc1nc2ccccc2c2nc3ccccc3n12	-5%	-6%	nt	0%	22%	22µM*	27*
O=C(COC(=O)c1ccc([N+](=O)[O-])o1)NCc1ccc(F)cc1	15%	nt	0	nt	-12%	?	13*
CSCC[C@H](NC(=O)[C@H](Cc1ccccc1)NC(=O)[C@H](Cc1cnc[nH]1)NC(=O)CNC(=O)[C@@H](NC(=O)[C@H](C)NC(=O)[C@H](Cc1c[nH]c2ccccc12)NC(=O)[C@H](CC(C)C)NC(=O)[C@H](CC(N)=O)NC(=O)CN)[C@@H](C)O)C(N)=O	nt	4%	nt	18%	13%	nt	nt
O=C(c1ccc2c3c(cccc13)C(=O)N(O)C2=O)N1CCCCC1	-6%[11.6 µM]	3%	5	-4%	-3%	11µM*	3*
SMILES	WRN helicase inh	BLM inh	PI5P4K alpha inh	RECQ1 inh	APE1 inh	FEN1 inh-1	FEN1 inh-2
COc1ccc(/C=N/Nc2cc(C)nc3ccc(OC)cc23)c(OC)c1	13µM*	25µM*	?	nt	27µM*	22µM*	19*
O=C(CCN1C(=O)/C(=C\C=C\c2ccccc2)SC1=S)Nc1ccc(C(=O)O)cc1	56µM*	?	?	nt	13µM*	-19%	?
COc1cccc([C@@H]2Oc3ccc(OC)cc3C(=O)[C@H]2OC(=O)NCCc2ccc(OC)c(OC)c2)c1	nt	-6%	nt	-1%	1%	nt	nt
O=C1NC(=S)S/C1=C\c1cc(Cl)cc(Cl)c1O	35µM*	nt	-58*	nt	nt	?	85*
Cc1ccc(NC(=O)COC(=O)c2ccc([N+](=O)[O-])o2)cc1S(=O)(=O)N1CCCCC1	-5%	-1%	2	-2%	-7%	?	27*
CN(Cc1cccs1)c1ncnc2ccc(-c3ccc4cn(C)nc4c3)cc12	nt	nt	nt	nt	nt	nt	67*
COc1ccccc1Nc1nc(NCCCN(C)C)nc(N)c1[N+](=O)[O-]	79µM*	?	0	-5%	-6%	56µM*	60*
Cc1ccc2oc(-c3ccc(NC(=O)CCC(=O)O)cc3)nc2c1	nt	5%	nt	nt	nt	13%	nt
NC(=O)c1ccc2c(=O)c(O)c(-c3cc(Cl)c(N)c(Cl)c3)[nH]c2c1	?	-14%	-6	nt	6%	56µM*	38*
O=C(CSc1nnc(-c2cccc(S(=O)(=O)N3CCCC3)c2)n1-c1ccccc1)Nc1ccccc1	nt	nt	nt	nt	17%	nt	nt
O=S(=O)(Nc1nccs1)c1ccc(Nc2nnc(-c3ccccc3)c3ccccc23)cc1	?	-24%	?	0%	2%	89µM*	?
Cc1cc(C)c2c(N)c3ccccc3nc2n1	17%	105%	nt	-3%	?	45µM*	38*
O=C(N/N=C/c1cc(Br)c(O)c(Br)c1)c1cc2c(ccc3ccccc32)o1	35µM*	?	-103*	nt	?	56µM*	43*
O=C(CCS(=O)(=O)c1cc(Br)cc2c1N(C(=O)C1CC1)CC2)Nc1ccc(F)cc1	nt	0%	nt	nt	nt	-3%	nt
CN(C)CCCNc1c2ccccc2nc2ccccc12	?	169%	-18	nt	9.5µM*	11µM*	8.5*
Cc1ccc2nc3[nH]c(=O)[nH]c(=O)c3c(N)c2c1	-6%	nt	-4	nt	nt	?	60*
CCCCOc1cccc(NC(=O)CSc2nnc(C)s2)c1	nt	-6%	nt	nt	nt	-11%	nt

Compound activity as filed in PubChem BioAssay.
